According to PubChem BioAssay AID1347417 (National Center for Advancing Translational Sciences (NCATS), 2020):
Hit rate of the full screen: of about 120,000 compounds, about 5,300 (4.4%) were called active. Entries that show only a call come without a potency. Inconclusive results (about 22%) are left out. For the sample, actives were picked, then their nearest neighbours and some compounds at random. Unmarked numbers belong to inactive results. Calls follow the shape of the dose curve; as a rule, active = well fitted inhibition curve with a large enough effect; inconclusive = small, poorly fitted or top-dose-only effect; inactive = no such curve, though single readings can be large or run the other way.

Assay: qHTS Primary assay for Inhibitors of Plasmodium falciparum Dd2 growth in vitro; also: nearly all actives have a fitted effect of over 65% in size
Conditions: P. falciparum Dd2 growth, SYBR Green, 72 h; series mostly up to 28.9 µM
How it was run: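 Infected erythrocytes (Dd2, 0.3% parasitemia, 2.5% hematocrit final) are added to compound in RPMI-1640/Albumax II medium, grown 72 h at 37C in low oxygen, then lysed with saponin/Triton-X containing SYBR Green and read by fluorescence.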
Potency is read from the fitted curve at half-maximal effect.

SMILES | Potency | activity, negative = inhibition
O=C(Nc1ccc(C2(C(=O)N3CCCCCC3)CCC2)cc1)C1CC1 | inactive | –
CCOc1ccc2c(n1)CCN(C(=O)C(C)C)C2 | inactive | –
CC(C)(C)CC(=O)Nc1ccc2c(N3CCOCC3)ncnc2c1 | inactive | –
COc1ccc(C2Sc3ccccc3NC3=C2C(=O)c2ccccc23)c(OC)c1OC (configuration not stated) | 0.316 µM (active) | –
COCCn1ncc(N2CCC(C(=O)NCc3ccc(C)o3)C2)cc1=O (configuration not stated) | inactive | –
O=C(CC1CC1)N1C[C@H]2OC(=O)N(CCc3cccc(Cl)c3)[C@H]2C1 | inactive | –
O=C(Cc1ccsc1)N1CCC(c2n[nH]c(=O)n2Cc2ccc(F)cc2)CC1 | inactive | –
O=C(NCCC1CCN(C(=O)Nc2cccc(F)c2)CC1)c1ccco1 | inactive | –
O=C(O)COc1ccccc1CN1CC[C@H]2NCCC[C@]2(C(=O)O)C1 | inactive | –
COc1cccc(NC(=O)Cn2c(=O)cc(C)c3c(C)nn(-c4cccc(F)c4)c32)c1 | inactive | –
Cc1ccc(CNC(=O)c2ccc3c(c2)N(C)C2CCCCN2C3=O)cc1C (configuration not stated) | inactive | –
COc1cc(C(=O)Nc2ccc(OCc3cc(=O)n4cc(C)sc4n3)cc2)cc(OC)c1OC | inactive | –
COC(=O)c1cc(NC(=O)CCS(=O)(=O)c2cc(Br)cc3c2N(C(=O)C2CC2)CC3)cc(C(=O)OC)c1 | inactive | –
COCCn1cc(CN2CCN(c3ccccc3F)CC2)ccc1=O | inactive | –
CCN(CCCNC(=O)Cn1ncc2c3ccccc3n(C)c2c1=O)Cc1ccccc1 | inactive | –
CCc1ccc(C(=O)N2CCC(c3n[nH]c(=O)n3Cc3ccc(OC)cc3)CC2)cc1 | inactive | –
COc1ccc(CCC(=O)NCc2ccc3c(c2)CCN3C(=O)c2ccc(F)cc2)cc1 | 4.47 µM (active) | –
O=C(Cn1ccn2nc(-c3ccc(F)cc3)c(CO)c2c1=O)NCCC1=CCCCC1 | inactive | –
CCOc1cc(=O)n2c(c1C(=O)Nc1ccc(F)cc1F)CCCC2 | inactive | –
COCCn1nnnc1C1CC2(CCOCC2)C(=O)N1Cc1ccc(SC)cc1 (configuration not stated) | inactive | –
COc1ccc(-c2ccc3ncn(Cc4ccccc4)c(=O)c3n2)cc1OC | inactive | –
O=C(Nc1ccc(F)cc1F)c1ccc2c(c1)n(Cc1cccc(F)c1)c(=O)c1ccnn12 | inactive | –
C=CCN1CC2(CCC1=O)CCN(C(=O)[C@H](N)Cc1ccccc1)CC2 | inactive | –
O=C(c1ccc(C(F)(F)F)cc1)N1CCC([C@@H]2CNC[C@H]2CO)CC1 | inactive | –
CCn1ncc(C(=O)N2CC[C@@H]3CN(S(C)(=O)=O)[C@@H]3C2)c1C | inactive | –

SMILES | Potency | activity, negative = inhibition
Cc1cccc(CN2CCc3ncc(C(=O)NCc4ccccc4)n3CC2)n1 | – | 9.88% [at 44.1 µM]
CCN(CCCNC(=O)c1cc2c(=O)n(CC)c3ccccc3c2s1)Cc1ccccc1 | 4.47 µM (active) | –
COc1cccc(NC(=O)N(Cc2cn(C)c3ccccc23)C2CCCCCC2)c1 | 6.31 µM (active) | –
Cc1cnc(C(=O)N(C)C2CCc3nnc(C)n3CC2)cn1 (configuration not stated) | inactive | –
CCn1ncnc1C(C)NC1CCC2(CCNCC2)CC1 (configuration not stated) | inactive | –
O=C1[C@@H]2C[C@@H](O)CN2C2(CN(Cc3ccc(OC(F)(F)F)cc3)C2)C(=O)N1Cc1ccccc1Cl | inactive | –
COc1ccccc1-c1cc(-c2cn[nH]c2)c2onc(C)c2n1 | inactive | –
COc1ccc(-c2cc([C@H]3CN4CC[C@H]3C[C@@H]4CNS(=O)(=O)Cc3ccccc3)n(C)n2)cc1OC | 11.2 µM (active) | –
COc1ccc(CNC(=O)c2cccc3c2CCN3C(=O)c2ccc(F)cc2)cc1OC | inactive | –
O=C(Nc1ccc2ncnc(N3CCCCC3)c2c1)C1CCCCC1 | inactive | –
N#Cc1cccc(NC(=O)NC[C@H]2C[C@@H]3CCN2C[C@@H]3CN2CCN(c3ncccn3)CC2)c1 | inactive | –
COc1ccc(NC(=O)C2CN(S(=O)(=O)c3cccnc3)CC23CCCCC3)cc1F (configuration not stated) | inactive | –
CC(C)N1C[C@H](O)C[C@H]1c1nnc2n1CCN(C(=O)CCCc1ccccc1)C2 | inactive | –
CCC(CC)c1cc([C@H]2CN3CC[C@H]2C[C@@H]3CNC(=O)NCc2ccccc2)nc(-c2ccncc2)n1 | 0.631 µM (active) | –
COc1cccc(CC(=O)N2CCC(c3nc(CCOc4ccc(F)cc4)no3)C2)c1 (configuration not stated) | inactive | –
OCc1ccc(-c2cc(-c3cccnc3)c3cncn3c2)cc1 | inactive | –
CCC1(N2CCN(C(=O)c3ccc(C(F)(F)F)s3)CC2)CCN(C(=O)NC)C1 (configuration not stated) | inactive | –
CCCn1c2ccccc2c2cnn(CC(=O)N(CC)c3cc(C)ccc3C)c(=O)c21 | inactive | –
CC(C)OCC(=O)N1CCN(c2nc(-c3ccccc3)nc3c2CCC3)CC1 | 12.6 µM (active) | –
Cc1nn(Cc2ccccc2)c(C)c1[C@@H]1C=C[C@@H](NC(=O)NC(C)C)C1 | inactive | –
CC(C)N1CC[C@@H]2[C@H]1C(=O)NC[C@H](CCC(=O)NCc1ccccc1)N2C | inactive | –
CCC(CC)NC(=O)c1ccc(-c2nnc3ccc(NC(=O)C4CCC4)cn23)cc1 | 2.51 µM (active) | –
O=C(Cc1cccs1)NC1CCCN(c2cc(-c3ccccc3)[nH]n2)C1 (configuration not stated) | inactive | –
CN(Cc1ccc2c(c1)OCO2)C(=O)C1(C)CCOCC1 | inactive | –
COc1ccc(-c2onc(C)c2C(=O)NCc2ccc3c(c2)OCO3)cc1 | inactive | –

SMILES | Potency | activity, negative = inhibition
Cc1nn(-c2cccc(Br)c2)c(C)c1[C@@H]1C=C[C@@H](NC(=O)CC2(CC(=O)O)CCCC2)C1 | inactive | –
Cn1cnc(S(=O)(=O)N2[C@H]3CC[C@@H]2c2cnc(-c4ccc(F)cc4)nc2C3)c1 | inactive | –
O=C1NCCOCCN(C(=O)Nc2ccccc2)[C@@H]2CCCC[C@H]12 | inactive | –
Cc1ccccc1NC(=O)N1CCC(CCNC(=O)c2ccoc2)CC1 | inactive | –
C=C(C)COc1ccccc1C(=O)NC(C(=O)O)c1c(C)n[nH]c1C (configuration not stated) | inactive | –
CCN1CCCC1CNC(=O)CCC1CCN(Cc2ccc(Cl)o2)CC1 (configuration not stated) | inactive | –
CCc1ccc(NC(=O)N2CCCC(Cn3cnc4cccnc43)C2)cc1 (configuration not stated) | inactive | –
COc1cccc(C(=O)N2C(C(=O)NC(C)C)COC23CCN(C(=O)c2cccc(F)c2)CC3)c1 (configuration not stated) | inactive | –
O=C(NCc1cnn(Cc2ccccc2)c1)c1ccc2oc(-c3cccc(F)c3)nc2c1 | inactive | –
O=C(CCS(=O)(=O)c1cc(Br)cc2c1N(C(=O)C1CC1)CC2)Nc1ccc(C(F)(F)F)cc1 | 1.12 µM (active) | –
COc1ccccc1-c1cc([C@H]2CN3CC[C@H]2C[C@@H]3CNC(=O)c2ccco2)nc(C)n1 | 10 µM (active) | –
CCOc1ccccc1C(=O)N1CCC(Oc2ncccc2C(=O)N(C)C)C1 (configuration not stated) | inactive | –
CCc1cc2c(-c3ccccc3)cc(=O)oc2c2c1OCN(Cc1ccc(C)cc1)C2 | 2.24 µM (active) | –
Cc1cc(C(=O)N2CCCCCCn3c(nnc3-c3ccc(F)cc3)CC2)nn1C | inactive | –
CC(C)=CCC1(CO)CCCN(Cc2ccccc2OCCO)C1 (configuration not stated) | 12.6 µM (active) | –
Cc1noc(C)c1-c1cc(-c2ccccc2Oc2ccccc2)cn2cncc12 | 5.62 µM (active) | –
Cc1nnc2n1CCC(NC(=O)c1cc(CN3CCOCC3)on1)CC2 (configuration not stated) | inactive | –
CN1CCCCCCN(C(=O)C2CCOCC2)[C@H]2CCC[C@H]2C1=O | inactive | –
COc1ccc(C(=O)N2CCCOCCNC(=O)CC2)c(OC)n1 | inactive | –
COc1ccc(NC(=O)O[C@@H]2CO[C@H]3[C@@H]2OC[C@@H]3NC(=O)C2CCCCC2)cc1 | inactive | –
COc1ccc(OC)c(-c2noc(N3CCN(c4cc(Cl)ccc4C)CC3)n2)c1 | 8.91 µM (active) | –
O=C(C1CCCC1)N1CCCC(c2noc(COc3ccccc3)n2)C1 (configuration not stated) | 8.91 µM (active) | –
CC(=O)Nc1cccc(-c2nnc3n2CCCC3)c1 | inactive | –
Cc1ccccc1CNC(=O)c1ccc2c(c1)N(C)C1CCCCN1C2=O (configuration not stated) | 4.47 µM (active) | –
COCCc1noc(-c2ccc(NC(C)c3ncccc3C)nc2)n1 (configuration not stated) | inactive | –

SMILES | Potency | activity, negative = inhibition
COc1ccc(-c2cn3c(n2)sc2cc(C(=O)Nc4ccccc4F)ccc23)cc1 | inactive | –
CCC(CC)C(=O)N[C@@H](Cn1cc(-c2ccccc2F)c(=O)[nH]c1=O)C(=O)O | inactive | –
O=C(c1nc2c(o1)CCN(Cc1ccccc1F)CC2)N1CCOCC1 | inactive | –
CCOc1ccccc1NC(=O)N1CCC(n2c(C)cnc2-c2cccnc2)CC1 | inactive | –
COc1ccc(CN2CCC3(COc4ccccc4C(=O)N3)C2)cc1 (configuration not stated) | inactive | –
Cc1cccc(-c2nc3cnccn3c2NCCC(=O)N2CCCCCC2)c1 | inactive | –
COc1cccc(NC(=O)C(=O)NCC(c2ccc3c(c2)OCO3)N2CCN(C)CC2)c1 (configuration not stated) | 7.94 µM (active) | –
CC(C)c1nc2nccc(-c3ccc4c(c3)OCCCO4)n2n1 | inactive | –
COC(=O)c1cc2occc2n1Cc1nc(-c2ccccc2C)oc1C | inactive | –
CCNC(=O)N1CCCC1c1noc(CCC(=O)NCCc2nc3ccccc3[nH]2)n1 (configuration not stated) | inactive | –
COCc1cc(C[C@@H]2CC[C@H](O)[C@@H](CN(CC3CCCCC3)CC3CCCCC3)O2)no1 | 3.16 µM (active) | –
CCOC(=O)c1c(C)oc2nc(C)nc(N(CC(C)C)CC(C)C)c12 | 10 µM (active) | –
O=C1CSC2(CCN(S(=O)(=O)c3ccc(F)cc3)CC2)N1Cc1ccco1 | inactive | –
CCc1ccc(CNC(=O)c2cc3c(=O)n(CC)c4ccccc4c3s2)cc1 | inactive | –
COC(=O)[C@@H](Cc1cccnc1)NC(=O)[C@H]1CN(S(=O)(=O)c2ccccc2)CCN1C(=O)N1CCOCC1 | inactive | –
O=[S+]1([O-])NCC2(CCCN(Cc3ccncc3)C2)Oc2ncccc21 (configuration not stated) | inactive | –
O=C(Cn1nc2n(c1=O)CCCC2)Nc1ccc(Cl)cc1 | inactive | –
CCOc1ccc(NC(=O)Cn2c(-c3ccc(F)cc3)nc(C)cc2=O)cc1 | inactive | –
CC(=O)N1Cc2ccccc2CC2(CCN(Cc3ccc(O)cc3)CC2)C1 | inactive | –
CCCn1c2ccccc2c2cnn(CC(=O)NCCCOC(C)C)c(=O)c21 | inactive | –
Fc1ccc(OCc2nc(C3CCNCC3)no2)cc1 | inactive | –
O=C(N[C@@H]1C[C@H](Cn2cc(CN3CCS(=O)(=O)CC3)nn2)[C@@H](O)[C@H]1O)c1cnccn1 | inactive | –
